About 83,000 compounds went through this panel and 20% of them were active in at least one assay; those are over-represented in the sample as a whole.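 Single-dose data. Exposure time 48 hours. Values below 10 considered active.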 Values without a mark were called inactive. The source made the active and inactive calls.

Among the test systems are DU-145 prostate; K-562 leukemia; MALME-3M melanoma; MDA-MB-231 breast; RXF 393 renal; SF-268 CNS; SF-295 CNS; SF-539 CNS; UACC-257 melanoma; M14 melanoma; HCT-15 colon; HT29 colon; SNB-75 CNS; SNB-19 CNS; U251 CNS; PC-3 prostate; SK-MEL-5 melanoma; UACC-62 melanoma; LOX IMVI melanoma; SK-MEL-28 melanoma.
Holding throughout (test): NCI-60 one-dose screen, 48 h (100 = growth as untreated, 0 = no growth, -100 = all killed)
Common to all, as to details: 10 µM unless noted

As to `CCCC(=O)Oc1ccc(/C(=C(\C)c2ccc(OC)cc2)c2ccc(OCCN3CCCCC3)cc2)cc1`, the growth was 87.1% in the assay with DU-145 prostate; 21.9% in the assay with K-562 leukemia; 61.9% in the assay on MALME-3M melanoma; 109% in the assay on MDA-MB-231 breast; 66.2% with RXF 393 renal; 83.1% in the assay on SF-268 CNS. Moreover, the growth in the assay on SF-295 CNS was 61.5%; with SF-539 CNS, 65.5%; in the assay with UACC-257 melanoma, 68.5%; in the assay on M14 melanoma, 33.8%; in the assay with HCT-15 colon, 64.1%; with HT29 colon, 1.78% (active). Further, the growth is 73% with SNB-75 CNS; 91% with SNB-19 CNS; 63.8% with U251 CNS; 64.7% with PC-3 prostate; 68.8% with SK-MEL-5 melanoma; 63.6% in the assay on UACC-62 melanoma. The growth in the assay on LOX IMVI melanoma is 68.5%; with SK-MEL-28 melanoma it was 63.9%.

`COc1cc([C@@H]2c3cc4c(cc3C(OC3O[C@@H]5COC(C)O[C@H]5[C@H](O)[C@H]3O)C3COC(=O)[C@@H]32)OCO4)cc(OC)c1O` (stereo partly drawn): the growth in the assay with DU-145 prostate was 15.9%; with K-562 leukemia, 30.5%; in the assay on MALME-3M melanoma, 40.2%; in the assay on MDA-MB-231 breast, 78.3%; with RXF 393 renal, 28.9%; in the assay with SF-268 CNS, 23.9%. Besides, the growth with SF-295 CNS is -10.4% (active); in the assay on SF-539 CNS it was -5.44% (active); with UACC-257 melanoma it was 51.2%; in the assay with M14 melanoma, 4.19% (active); in the assay with HCT-15 colon it was 73.1%; in the assay on HT29 colon, 64.5%. For the same compound, the growth in the assay with SNB-75 CNS is 31.2%; with SNB-19 CNS it was 27.4%; in the assay on U251 CNS it was 13.5%; in the assay on PC-3 prostate, 63.3%; with UACC-62 melanoma it was 33.7%; in the assay on LOX IMVI melanoma, 12%. For the same compound, the growth in the assay with SK-MEL-28 melanoma was 61.4%.

For the compound `Cl[C@@H]1CCO[C@H](c2cc3ccccc3c3ccccc23)C1`, the growth with DU-145 prostate was 102%; in the assay with K-562 leukemia, 95.5%; with MALME-3M melanoma, 106%; with MDA-MB-231 breast it was 90.2%; with RXF 393 renal it was 98.8%; in the assay on SF-268 CNS it was 97.9%. Also, the growth in the assay with SF-295 CNS is 96.4%; with SF-539 CNS, 95%; in the assay on UACC-257 melanoma it was 93.4%; in the assay with M14 melanoma, 95.3%; in the assay with HCT-15 colon, 96.9%; in the assay on HT29 colon, 98.8%. Moreover, the growth was 103% in the assay on SNB-75 CNS; 91.7% with SNB-19 CNS; 90.6% with U251 CNS; 92.8% with PC-3 prostate; 85.2% in the assay with UACC-62 melanoma; 97.6% with LOX IMVI melanoma. In addition, the growth in the assay with SK-MEL-28 melanoma is 104%.

In the case of `COC1=C(OC)C(=O)C=CC1=O`, the growth in the assay on DU-145 prostate was 114%; in the assay on K-562 leukemia, 7.24% (active); in the assay with MALME-3M melanoma, 114%; in the assay with MDA-MB-231 breast, 101%; in the assay on RXF 393 renal it was 114%; in the assay on SF-268 CNS, 109%. Further, the growth in the assay with SF-295 CNS was 113%; with SF-539 CNS it was 110%; in the assay with UACC-257 melanoma, 110%; in the assay on M14 melanoma it was 116%; in the assay with HCT-15 colon, 108%; in the assay with HT29 colon, 95.4%. In addition, the growth is 110% in the assay with SNB-75 CNS; 108% in the assay on SNB-19 CNS; 107% in the assay on U251 CNS; 92.7% with PC-3 prostate; 94.1% in the assay with UACC-62 melanoma; 100% with LOX IMVI melanoma. Besides, the growth in the assay on SK-MEL-28 melanoma was 120%.

On to `COc1ccc(-c2nn(-c3ccc(NC(=O)Nc4ccc(Cl)c(Cl)c4)cc3)cc2-c2ccncc2)cc1Cl`, for which the growth in the assay on DU-145 prostate was 28.6%; with K-562 leukemia, 11.6%; with MALME-3M melanoma it was 16%; in the assay with MDA-MB-231 breast it was 0.693% (active); in the assay with RXF 393 renal, -55.7% (active); with SF-268 CNS it was 31.1%. Moreover, the growth in the assay on SF-295 CNS is 1.08% (active); with SF-539 CNS, 15.7%; in the assay with UACC-257 melanoma it was 11.9%; in the assay on M14 melanoma, 6.66% (active); in the assay on HCT-15 colon, 7.56% (active); with HT29 colon, 6.65% (active). Also, the growth in the assay with SNB-75 CNS is 46.8%; with SNB-19 CNS it was 34.4%; in the assay with U251 CNS, 0.654% (active); in the assay on PC-3 prostate it was 11.3%; in the assay on UACC-62 melanoma, 9.56% (active); with LOX IMVI melanoma it was -0.494% (active). In addition, the growth in the assay with SK-MEL-28 melanoma is 28.4%.

Consider `COc1cc(/C=C/C(=O)c2ccc(Oc3ncnc4ccccc34)cc2)cc(OC)c1OC`, for which the growth with DU-145 prostate was 21.4%; in the assay on K-562 leukemia it was 12.1%; with MALME-3M melanoma, 98.9%; in the assay with MDA-MB-231 breast it was 86.5%; in the assay with RXF 393 renal, 84.3%; in the assay on SF-268 CNS, 81.1%. For the same compound, the growth was 86.7% in the assay on SF-295 CNS; 63.6% in the assay on SF-539 CNS; 93.3% with UACC-257 melanoma; 73.8% in the assay with M14 melanoma; 41.5% in the assay on HCT-15 colon; 79.7% in the assay on HT29 colon. Moreover, the growth in the assay with SNB-75 CNS was 69.5%; in the assay on SNB-19 CNS, 68.6%; in the assay with U251 CNS, 60.3%; in the assay on PC-3 prostate, 75.6%; in the assay with UACC-62 melanoma, 65.9%; with LOX IMVI melanoma it was 40.4%. Further, the growth in the assay with SK-MEL-28 melanoma was 89.4%.

For `Nc1nc(-c2cc3c(cc2Cl)NC(=O)/C3=C/c2ccc(Cl)cc2)cs1`, the growth in the assay with DU-145 prostate is 64.6%; in the assay with K-562 leukemia, 5.83% (active); in the assay on MALME-3M melanoma it was 56.2%; in the assay with MDA-MB-231 breast, 2.9% (active); in the assay with RXF 393 renal it was 51.6%; in the assay with SF-268 CNS, 44.7%. The growth in the assay on SF-295 CNS is 60.5%; in the assay on SF-539 CNS it was 62.3%; in the assay with UACC-257 melanoma, 73.5%; in the assay on M14 melanoma it was 28.7%; with HCT-15 colon, 49.6%; with HT29 colon, 35.6%. Further, the growth was 49.1% with SNB-75 CNS; 31.2% in the assay with SNB-19 CNS; 21.8% with U251 CNS; 32.6% in the assay on PC-3 prostate; 36% with UACC-62 melanoma; 12.6% in the assay with LOX IMVI melanoma. Also, in the assay with SK-MEL-28 melanoma, the growth was 45.4%.

Consider `COc1cc2c(/C=C3/C(=O)Nc4ccc(O)cc43)c(Cl)n(Cc3cc(OC)c(OC)c(OC)c3)c2cc1C`, for which the growth was 20.4% in the assay on DU-145 prostate; -30.7% (active) with K-562 leukemia; 2.88% (active) in the assay on MALME-3M melanoma; 61% in the assay on MDA-MB-231 breast; -20.9% (active) in the assay on RXF 393 renal; 24% with SF-268 CNS. Moreover, the growth in the assay with SF-295 CNS is 38.9%; with SF-539 CNS, -16.7% (active); with UACC-257 melanoma, 20.5%; in the assay with M14 melanoma, 11.5%; in the assay with HCT-15 colon, 38.1%; in the assay with HT29 colon it was 10.4%. The growth with SNB-75 CNS was 32.2%; with SNB-19 CNS, 20.2%; in the assay with U251 CNS, 32.2%; in the assay on PC-3 prostate, 11.3%; in the assay with UACC-62 melanoma, 36.6%; with LOX IMVI melanoma, 39.7%. The growth in the assay with SK-MEL-28 melanoma was 45.2%.

These data come from PubChem BioAssay (NCI).
